Among the data in ChEMBL document CHEMBL1961873, “Compounds: GSK PKIS; Assays: Nanosyn kinase panel” (2012) are inhibition values, retold here.

Assay [1] has as its target Protein kinase C gamma type (Homo sapiens) (UniProt P05129). As to conditions: at 1 µM.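 Further: each value is an averaged percent inhibition of the enzyme.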
For assay [2], the target named is T1, Protein kinase C iota type (Homo sapiens) (UniProt P41743).
T1 sequence (whole entry): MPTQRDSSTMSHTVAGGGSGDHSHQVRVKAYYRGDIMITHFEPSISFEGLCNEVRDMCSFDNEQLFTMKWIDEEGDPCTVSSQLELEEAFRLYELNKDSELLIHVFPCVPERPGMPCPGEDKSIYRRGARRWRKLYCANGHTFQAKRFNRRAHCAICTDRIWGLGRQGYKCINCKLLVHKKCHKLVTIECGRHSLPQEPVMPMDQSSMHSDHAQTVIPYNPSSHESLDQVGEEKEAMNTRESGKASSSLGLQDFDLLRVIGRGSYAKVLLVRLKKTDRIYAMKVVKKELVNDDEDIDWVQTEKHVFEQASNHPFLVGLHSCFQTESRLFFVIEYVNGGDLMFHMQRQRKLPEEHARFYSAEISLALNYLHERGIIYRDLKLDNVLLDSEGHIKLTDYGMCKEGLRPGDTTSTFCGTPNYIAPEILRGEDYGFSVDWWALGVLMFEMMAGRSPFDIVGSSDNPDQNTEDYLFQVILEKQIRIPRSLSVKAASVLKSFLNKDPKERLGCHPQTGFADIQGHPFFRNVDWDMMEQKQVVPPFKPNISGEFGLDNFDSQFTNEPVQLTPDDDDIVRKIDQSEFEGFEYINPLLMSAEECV
The following applies: at 0.1 µM.

Assay [3] concerns the target T1, Protein kinase C iota type (Homo sapiens). As to conditions: at 1 µM.
Assay [4] deals with Protein kinase C theta type (Homo sapiens) (UniProt Q04759). The following applies: at 0.1 µM.
Assay [5] shares this target. As to conditions: at 1 µM.
The target of assay [6] is Protein kinase C beta type (Homo sapiens) (UniProt P05771). As to conditions: at 0.1 µM.
For assay [7] the target is unchanged. As to conditions: at 1 µM.
The target of assay [8] is T2, Serine/threonine-protein kinase D1 (Homo sapiens) (UniProt Q15139).
T2 sequence (whole entry): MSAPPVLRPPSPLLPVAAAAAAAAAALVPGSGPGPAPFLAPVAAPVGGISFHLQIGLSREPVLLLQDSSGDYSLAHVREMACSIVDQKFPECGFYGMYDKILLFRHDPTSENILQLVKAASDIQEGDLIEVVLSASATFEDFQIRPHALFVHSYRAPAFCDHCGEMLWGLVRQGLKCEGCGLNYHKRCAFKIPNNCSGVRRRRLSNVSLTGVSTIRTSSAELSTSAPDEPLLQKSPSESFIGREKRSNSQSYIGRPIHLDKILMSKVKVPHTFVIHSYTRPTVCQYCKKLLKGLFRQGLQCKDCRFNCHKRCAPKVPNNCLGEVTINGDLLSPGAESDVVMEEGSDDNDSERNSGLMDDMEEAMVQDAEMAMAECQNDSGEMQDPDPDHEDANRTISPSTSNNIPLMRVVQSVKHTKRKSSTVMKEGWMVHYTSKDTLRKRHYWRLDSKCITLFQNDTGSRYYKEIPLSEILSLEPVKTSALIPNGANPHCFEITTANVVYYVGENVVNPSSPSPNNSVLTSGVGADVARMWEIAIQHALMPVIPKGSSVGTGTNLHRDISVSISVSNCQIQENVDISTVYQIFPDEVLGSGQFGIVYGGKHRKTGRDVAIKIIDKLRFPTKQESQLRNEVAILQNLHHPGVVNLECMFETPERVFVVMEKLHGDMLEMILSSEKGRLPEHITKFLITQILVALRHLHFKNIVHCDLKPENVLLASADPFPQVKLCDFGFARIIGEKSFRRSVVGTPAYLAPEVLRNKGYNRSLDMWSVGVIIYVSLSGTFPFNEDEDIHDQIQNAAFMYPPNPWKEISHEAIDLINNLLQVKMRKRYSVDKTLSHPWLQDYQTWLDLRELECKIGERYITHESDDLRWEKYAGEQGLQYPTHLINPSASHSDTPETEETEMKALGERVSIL
The following applies: at 0.1 µM.

The target in assay [9] is T2, Serine/threonine-protein kinase D1 (Homo sapiens). As to conditions: at 1 µM.
Assay [10] deals with T3, Serine/threonine-protein kinase D2 (Homo sapiens) (UniProt Q9BZL6).
T3 sequence (whole entry): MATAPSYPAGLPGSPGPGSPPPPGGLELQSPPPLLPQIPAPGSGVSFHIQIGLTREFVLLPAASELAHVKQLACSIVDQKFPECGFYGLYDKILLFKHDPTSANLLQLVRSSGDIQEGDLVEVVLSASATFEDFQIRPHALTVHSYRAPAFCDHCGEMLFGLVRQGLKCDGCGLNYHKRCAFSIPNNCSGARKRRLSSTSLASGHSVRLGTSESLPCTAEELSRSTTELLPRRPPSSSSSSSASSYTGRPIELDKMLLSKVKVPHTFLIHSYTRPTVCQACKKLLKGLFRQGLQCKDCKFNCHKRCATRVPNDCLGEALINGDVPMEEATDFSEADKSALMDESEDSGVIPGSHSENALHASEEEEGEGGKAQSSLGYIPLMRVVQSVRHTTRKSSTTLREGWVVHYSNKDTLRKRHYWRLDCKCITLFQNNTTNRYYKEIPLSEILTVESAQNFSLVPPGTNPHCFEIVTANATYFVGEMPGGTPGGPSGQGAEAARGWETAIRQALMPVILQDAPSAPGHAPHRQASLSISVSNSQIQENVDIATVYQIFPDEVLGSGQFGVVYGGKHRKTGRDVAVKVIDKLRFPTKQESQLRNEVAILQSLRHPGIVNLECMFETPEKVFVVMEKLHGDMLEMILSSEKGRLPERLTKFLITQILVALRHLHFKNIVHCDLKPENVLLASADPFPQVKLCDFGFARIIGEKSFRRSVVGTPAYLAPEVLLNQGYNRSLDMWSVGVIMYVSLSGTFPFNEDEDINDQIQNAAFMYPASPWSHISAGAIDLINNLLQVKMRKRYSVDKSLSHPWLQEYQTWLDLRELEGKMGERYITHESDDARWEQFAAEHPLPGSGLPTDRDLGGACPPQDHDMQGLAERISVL
The following applies: at 0.1 µM.

For assay [11], the target named is T3, Serine/threonine-protein kinase D2 (Homo sapiens). As to conditions: at 1 µM.
In assay [12] the target is T4, Serine/threonine-protein kinase D3 (Homo sapiens) (UniProt O94806).
T4 sequence (whole entry): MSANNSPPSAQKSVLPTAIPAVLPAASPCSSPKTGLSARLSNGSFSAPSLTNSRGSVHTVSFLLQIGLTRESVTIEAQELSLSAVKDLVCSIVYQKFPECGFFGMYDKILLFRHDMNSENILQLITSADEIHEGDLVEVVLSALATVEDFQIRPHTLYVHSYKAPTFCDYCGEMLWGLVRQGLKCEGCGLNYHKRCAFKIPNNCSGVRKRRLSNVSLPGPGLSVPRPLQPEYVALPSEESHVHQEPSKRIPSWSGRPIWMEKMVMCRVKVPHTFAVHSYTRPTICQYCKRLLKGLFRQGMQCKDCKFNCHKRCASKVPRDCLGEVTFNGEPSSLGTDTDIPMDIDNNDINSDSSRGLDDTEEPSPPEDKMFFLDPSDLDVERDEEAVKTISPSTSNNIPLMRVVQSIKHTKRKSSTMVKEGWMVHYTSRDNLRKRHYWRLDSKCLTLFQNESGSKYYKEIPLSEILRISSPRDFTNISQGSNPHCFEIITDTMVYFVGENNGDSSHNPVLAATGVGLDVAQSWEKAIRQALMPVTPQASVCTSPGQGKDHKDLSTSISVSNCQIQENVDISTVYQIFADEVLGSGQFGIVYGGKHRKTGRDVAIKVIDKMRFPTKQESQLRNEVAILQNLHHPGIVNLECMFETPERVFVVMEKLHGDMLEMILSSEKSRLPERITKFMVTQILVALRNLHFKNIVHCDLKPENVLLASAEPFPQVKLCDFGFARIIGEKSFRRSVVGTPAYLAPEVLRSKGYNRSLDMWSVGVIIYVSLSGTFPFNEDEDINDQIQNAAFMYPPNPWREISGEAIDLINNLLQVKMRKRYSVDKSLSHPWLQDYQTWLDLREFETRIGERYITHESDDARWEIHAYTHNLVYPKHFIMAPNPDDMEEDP
The following applies: at 0.1 µM.

Assay [13] has as its target T4, Serine/threonine-protein kinase D3 (Homo sapiens). The following applies: at 1 µM.
In assay [14] the target is T5, cGMP-dependent protein kinase 1 (Homo sapiens) (UniProt Q13976).
T5 sequence (whole entry): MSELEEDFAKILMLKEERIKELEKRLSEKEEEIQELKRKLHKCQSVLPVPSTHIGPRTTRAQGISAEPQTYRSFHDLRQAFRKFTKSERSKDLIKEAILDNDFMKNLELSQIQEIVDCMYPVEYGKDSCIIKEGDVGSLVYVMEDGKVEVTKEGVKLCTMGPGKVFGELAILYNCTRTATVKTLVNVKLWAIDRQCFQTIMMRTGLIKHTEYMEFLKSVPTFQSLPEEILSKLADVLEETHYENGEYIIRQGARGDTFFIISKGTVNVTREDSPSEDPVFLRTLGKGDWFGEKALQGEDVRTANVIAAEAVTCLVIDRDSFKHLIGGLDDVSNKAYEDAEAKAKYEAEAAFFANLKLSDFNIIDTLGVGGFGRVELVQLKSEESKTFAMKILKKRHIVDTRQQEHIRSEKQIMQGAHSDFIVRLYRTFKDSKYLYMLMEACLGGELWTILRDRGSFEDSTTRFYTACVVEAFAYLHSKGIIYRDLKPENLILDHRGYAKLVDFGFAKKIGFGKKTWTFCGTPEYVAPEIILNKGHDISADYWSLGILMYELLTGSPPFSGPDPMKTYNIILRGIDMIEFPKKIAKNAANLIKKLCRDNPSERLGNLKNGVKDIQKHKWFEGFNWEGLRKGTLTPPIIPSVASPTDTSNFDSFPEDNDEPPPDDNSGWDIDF
The following applies: at 0.1 µM.

Assay [15] concerns the target T5, cGMP-dependent protein kinase 1 (Homo sapiens). The following applies: at 1 µM.
Assay [16] concerns the target T6, cGMP-dependent protein kinase 2 (Homo sapiens) (UniProt Q13237).
T6 sequence (whole entry): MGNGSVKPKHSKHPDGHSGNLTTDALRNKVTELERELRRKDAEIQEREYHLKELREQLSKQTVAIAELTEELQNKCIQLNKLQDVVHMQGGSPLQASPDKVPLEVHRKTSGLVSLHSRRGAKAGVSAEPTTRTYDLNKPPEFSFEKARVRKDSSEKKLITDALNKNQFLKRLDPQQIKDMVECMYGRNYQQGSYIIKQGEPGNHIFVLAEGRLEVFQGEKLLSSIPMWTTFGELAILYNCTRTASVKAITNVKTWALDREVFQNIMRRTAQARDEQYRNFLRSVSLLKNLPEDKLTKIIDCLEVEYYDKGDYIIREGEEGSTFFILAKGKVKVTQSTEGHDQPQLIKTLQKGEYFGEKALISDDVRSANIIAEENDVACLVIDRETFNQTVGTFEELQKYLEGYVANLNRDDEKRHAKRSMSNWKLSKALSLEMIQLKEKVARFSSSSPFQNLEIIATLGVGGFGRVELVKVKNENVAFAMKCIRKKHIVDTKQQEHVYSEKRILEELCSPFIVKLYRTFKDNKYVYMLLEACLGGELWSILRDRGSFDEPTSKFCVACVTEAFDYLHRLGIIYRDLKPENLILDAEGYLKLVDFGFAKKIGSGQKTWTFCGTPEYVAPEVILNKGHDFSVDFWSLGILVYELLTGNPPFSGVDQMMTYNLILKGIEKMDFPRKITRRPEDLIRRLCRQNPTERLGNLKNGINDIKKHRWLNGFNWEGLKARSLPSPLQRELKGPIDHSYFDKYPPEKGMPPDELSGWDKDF
As to conditions: at 0.1 µM.

The target of assay [17] is T6, cGMP-dependent protein kinase 2 (Homo sapiens). As to conditions: at 1 µM.
Assay [18] has as its target T7, cAMP-dependent protein kinase catalytic subunit PRKX (Homo sapiens) (UniProt P51817).
T7 sequence (whole entry): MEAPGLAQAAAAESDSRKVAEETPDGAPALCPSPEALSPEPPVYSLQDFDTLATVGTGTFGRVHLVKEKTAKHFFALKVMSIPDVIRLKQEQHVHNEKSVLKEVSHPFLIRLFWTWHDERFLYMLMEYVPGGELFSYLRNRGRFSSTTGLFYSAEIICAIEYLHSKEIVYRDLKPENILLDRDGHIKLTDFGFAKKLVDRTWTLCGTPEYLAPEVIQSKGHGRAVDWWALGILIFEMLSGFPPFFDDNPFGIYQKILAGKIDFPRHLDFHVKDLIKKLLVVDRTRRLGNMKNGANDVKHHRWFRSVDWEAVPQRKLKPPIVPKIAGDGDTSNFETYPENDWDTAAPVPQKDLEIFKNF
The following applies: at 0.1 µM.

For assay [19], the target named is T7, cAMP-dependent protein kinase catalytic subunit PRKX (Homo sapiens). The following applies: at 1 µM.
The target in assay [20] is Rho-associated protein kinase 1 (Homo sapiens) (UniProt Q13464). The following applies: at 0.1 µM.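 Further: values are mean percent inhibition of ROCK1.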
Chain of Rho-associated protein kinase 1 (Homo sapiens) (Q13464 2-1354 limits assumed): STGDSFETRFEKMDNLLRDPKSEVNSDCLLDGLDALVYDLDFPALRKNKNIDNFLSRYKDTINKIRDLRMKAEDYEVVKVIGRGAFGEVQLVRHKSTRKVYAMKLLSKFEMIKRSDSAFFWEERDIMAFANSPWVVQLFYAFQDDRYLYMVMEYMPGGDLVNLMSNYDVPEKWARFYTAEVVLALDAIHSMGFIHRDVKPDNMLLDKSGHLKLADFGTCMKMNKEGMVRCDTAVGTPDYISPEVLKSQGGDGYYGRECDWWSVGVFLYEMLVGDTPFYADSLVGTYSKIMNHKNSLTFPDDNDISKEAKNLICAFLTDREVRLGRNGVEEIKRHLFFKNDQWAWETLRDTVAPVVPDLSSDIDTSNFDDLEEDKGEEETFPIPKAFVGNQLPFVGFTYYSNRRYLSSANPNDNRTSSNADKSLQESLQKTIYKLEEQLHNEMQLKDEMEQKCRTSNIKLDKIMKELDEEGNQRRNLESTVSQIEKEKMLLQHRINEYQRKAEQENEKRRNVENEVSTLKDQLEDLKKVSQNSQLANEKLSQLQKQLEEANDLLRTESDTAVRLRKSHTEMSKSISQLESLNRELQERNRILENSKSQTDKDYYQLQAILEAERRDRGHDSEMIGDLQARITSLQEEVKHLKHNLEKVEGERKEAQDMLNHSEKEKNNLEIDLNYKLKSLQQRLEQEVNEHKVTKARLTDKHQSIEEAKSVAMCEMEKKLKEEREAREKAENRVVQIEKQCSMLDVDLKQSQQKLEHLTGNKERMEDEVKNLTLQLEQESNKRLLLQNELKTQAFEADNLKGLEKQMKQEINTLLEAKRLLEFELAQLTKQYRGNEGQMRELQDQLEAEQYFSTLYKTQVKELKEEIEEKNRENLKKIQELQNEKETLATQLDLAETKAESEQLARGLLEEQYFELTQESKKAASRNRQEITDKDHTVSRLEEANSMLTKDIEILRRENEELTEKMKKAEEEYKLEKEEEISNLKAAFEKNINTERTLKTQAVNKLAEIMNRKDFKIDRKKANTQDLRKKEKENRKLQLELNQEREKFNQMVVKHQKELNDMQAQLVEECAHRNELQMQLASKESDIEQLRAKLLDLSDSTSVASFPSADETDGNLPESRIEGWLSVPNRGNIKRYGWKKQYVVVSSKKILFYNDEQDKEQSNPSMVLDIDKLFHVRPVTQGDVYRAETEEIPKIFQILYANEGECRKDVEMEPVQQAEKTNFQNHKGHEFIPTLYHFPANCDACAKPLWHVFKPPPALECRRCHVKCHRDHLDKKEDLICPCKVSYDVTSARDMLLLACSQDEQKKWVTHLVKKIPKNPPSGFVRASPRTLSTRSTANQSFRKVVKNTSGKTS

Chain of Protein kinase C theta type (Homo sapiens) (Q04759 whole entry, looked up): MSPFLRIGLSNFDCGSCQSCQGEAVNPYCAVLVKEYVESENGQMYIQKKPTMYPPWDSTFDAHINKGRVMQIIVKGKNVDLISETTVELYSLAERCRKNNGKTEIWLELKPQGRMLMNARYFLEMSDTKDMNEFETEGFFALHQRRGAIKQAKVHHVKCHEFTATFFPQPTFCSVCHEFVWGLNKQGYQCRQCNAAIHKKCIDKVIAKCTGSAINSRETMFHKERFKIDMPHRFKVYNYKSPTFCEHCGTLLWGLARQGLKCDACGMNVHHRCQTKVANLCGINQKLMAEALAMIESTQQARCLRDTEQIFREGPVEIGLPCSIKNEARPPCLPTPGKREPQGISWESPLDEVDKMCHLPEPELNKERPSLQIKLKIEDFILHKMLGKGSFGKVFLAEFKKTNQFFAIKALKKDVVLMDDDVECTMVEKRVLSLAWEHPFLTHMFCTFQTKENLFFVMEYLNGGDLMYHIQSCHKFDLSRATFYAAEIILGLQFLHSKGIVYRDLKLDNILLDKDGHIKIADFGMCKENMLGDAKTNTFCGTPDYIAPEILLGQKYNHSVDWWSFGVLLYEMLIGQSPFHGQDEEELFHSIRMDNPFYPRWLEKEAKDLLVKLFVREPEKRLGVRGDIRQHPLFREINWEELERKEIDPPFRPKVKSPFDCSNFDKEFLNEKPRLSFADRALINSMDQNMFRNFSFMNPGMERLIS
Chain of Protein kinase C beta type (Homo sapiens) (P05771 2-671 limits assumed): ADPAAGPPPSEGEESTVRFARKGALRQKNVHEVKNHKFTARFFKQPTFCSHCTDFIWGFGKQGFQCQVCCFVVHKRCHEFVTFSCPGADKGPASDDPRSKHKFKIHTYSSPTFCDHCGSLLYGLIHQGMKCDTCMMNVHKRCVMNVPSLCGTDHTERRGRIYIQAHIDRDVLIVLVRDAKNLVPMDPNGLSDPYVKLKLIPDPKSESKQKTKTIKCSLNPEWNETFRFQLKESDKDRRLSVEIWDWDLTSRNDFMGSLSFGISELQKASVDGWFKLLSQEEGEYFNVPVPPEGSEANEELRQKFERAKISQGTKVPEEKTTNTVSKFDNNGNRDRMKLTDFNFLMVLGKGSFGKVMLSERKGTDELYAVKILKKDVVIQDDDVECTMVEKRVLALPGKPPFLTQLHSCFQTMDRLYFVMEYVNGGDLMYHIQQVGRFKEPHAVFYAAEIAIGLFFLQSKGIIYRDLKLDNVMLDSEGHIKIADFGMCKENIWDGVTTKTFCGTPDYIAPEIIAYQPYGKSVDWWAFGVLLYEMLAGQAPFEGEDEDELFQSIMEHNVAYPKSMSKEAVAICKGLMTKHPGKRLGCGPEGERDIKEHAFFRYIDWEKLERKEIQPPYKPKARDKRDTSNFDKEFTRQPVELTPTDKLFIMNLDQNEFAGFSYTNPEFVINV

On to `NS(=O)(=O)c1ccc(Nc2cc(-c3ccc(O)c(F)c3)n[nH]2)cc1`, for which the inhibition (as a rule, the drop in the measured response relative to a control, in per cent) in assay [1] was -0.85%; in [2], -0.61%; in [3] it was 0.05%; in assay [4] it was -1.75%; in [5] it was -1.1%; in assay [6], -0.96%. The inhibition was 0.72% in [7]; -1.96% in [8]; 4.59% in [9]; -2.32% in assay [10]; 2.89% in assay [11]; -2.85% in assay [12]. In addition, the inhibition in assay [13] is 0.82%; in assay [14], -1.74%; in assay [15], -1%; in [16], -1.16%; in assay [17], 0.01%; in assay [18], -0.97%. For the same molecule, the inhibition was -1.36% in assay [19] and -0.2% in [20].
On to `COc1cccc(/C=N/Nc2ncnc3c2cnn3-c2cccc(OC)c2)c1`, for which the inhibition in assay [1] is 6.32%; in assay [2], 1.63%; in assay [3] it was 1.72%; in assay [4], 1.69%; in assay [5], 4%; in assay [6], 0.47%. Further, the inhibition in assay [7] amounted to 1.93%; in [8], 3.52%; in assay [9], 8.09%; in assay [10], 2.74%; in assay [11], 1.36%; in [12] it was 3.64%. Besides, the inhibition in [13] was found to be 2.93%; in [14], 3.82%; in [15], 4.05%; in [16], 1.19%; in assay [17], 3.17%; in assay [18] it was 0.44%. Further, the inhibition is 1.94% in assay [19] and 2.52% in assay [20].
